Experimental data published in PubChem BioAssay AID620 (Sanford-Burnham Center for Chemical Genomics, 2007).
Among all 87,000 compounds or so, about 360 (0.41%) were called active. This is one part of a sample in which actives are shown more often than they occur. Rule as the data show it: active = cytotoxicity above about 50%; inactive = the rest.

Test: cytotoxicity in HT1080 fibrosarcoma cells, cell-based, fluorescence readout (AID 620);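 also: cells exposed to compound overnight then 4 h with Alamar Blue; 0% = vehicle DMSO and 100% = killing control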
Details: HT1080 viability, at 10 µM, stronger effect = higher value

Structure (SMILES)	cytotoxicity
COC(=O)c1cc2ccsc2n1Cc1cc(=O)n2ccccc2n1	60.2% (active)
Cc1cc(N2CCCC2)nc(-c2ccccc2O)n1	1.6% (inactive)
Cn1c(SCC(=O)Nc2ccc3c(c2)OCO3)nnc1-c1cnccn1	13.4% (inactive)
CCOCc1nnc(NC(=O)c2ccc(OC)cc2)s1	7.7% (inactive)
Cn1c(-c2sc(=S)n(-c3ccccc3)c2N)nc2ccccc21	-7.2% (inactive)
C/C(=N\NC(=O)c1ccccn1)C12CC3CC(CC(C3)C1)C2	-0.9% (inactive)
COc1ccc(Oc2cn[nH]c2-c2ccc(O)cc2O)cc1	19% (inactive)
O=C(COc1cccc2ccccc12)N1CCN(c2ccccn2)CC1	-9% (inactive)
COc1ccccc1Oc1ccc(S(=O)(=O)N2CCOCC2)cc1S(=O)(=O)N1CCOCC1	-0.3% (inactive)
COc1ccccc1OCCCn1cc(C#N)c2ccccc21	76.4% (active)
C=CCOc1ccc2nc(NC(=O)OC)[nH]c2c1	62.3% (active)
CCOc1ccccc1NC(=O)CN(c1cc(C)cc(C)c1)S(=O)(=O)c1c(C)noc1C	-7.8% (inactive)
CCOC(=O)c1c(C)oc2c(F)c(F)c(F)c(F)c2c1=O	96.5% (active)
Cn1cc(S(=O)(=O)NCc2cccs2)c(=O)n(C)c1=O	0.5% (inactive)
Cc1ccc(Nc2cc(C)nn2-c2nc(C)cc(=O)[nH]2)cc1	65.9% (active)
Brc1ccc(-c2cn3c(n2)CCc2ccc4cccnc4c2-3)cc1	53.1% (active)
CCOC(=O)c1c(C)oc2cc3c(C(=O)OCC)c(C)oc3cc12	-0.1% (inactive)
Cc1sc2ncnc(NCC3CCCO3)c2c1C (stereo unspecified)	-6.6% (inactive)
c1ccc(CSc2ncccn2)cc1	4.3% (inactive)
OC1CCN(c2c3c(nc4cc(-c5ccc(F)cc5)nn24)CCC3)CC1	-17.8% (inactive)
O=C(C1CCCN(Cc2cccc(F)c2)C1)N1CCCCC1 (stereo unspecified)	14.1% (inactive)
CCOCC(=O)Nc1ccccc1C(=O)OCC	-3.7% (inactive)
Cc1cccc(N2CCN(C(=O)c3ccc(Cl)c(S(=O)(=O)NCc4ccco4)c3)CC2)c1C	26.2% (inactive)

Structure (SMILES)	cytotoxicity
CCOC(=O)c1[nH]c(C)c(C(=O)Nc2ccc(Cl)cc2)c1C	0.6% (inactive)
CC(C)(C)N1CC(c2nc3ccccc3n2Cc2ccccc2)CC1=O (stereo unspecified)	-14.8% (inactive)
CCOc1c(OC)cccc1C1CC(=O)Nc2cc(OC)c(OC)cc21 (stereo unspecified)	-2.2% (inactive)
CSc1cc(-c2ccccc2)n(Cc2c(Cl)cccc2Cl)c(=O)c1C#N	58.7% (active)
CCNC(=O)COc1ccc(S(=O)(=O)Nc2ccccc2)cc1	2.5% (inactive)
COc1cccc(C2CC(=O)Nc3cc4c(cc32)OCCO4)c1OC(C)C (stereo unspecified)	0.6% (inactive)
c1ccc(-c2nnc(-c3ccccn3)nc2NC2CCCCC2)cc1	50.7% (active)
COCCOC(=O)c1[nH]c2c(c1C)C(=O)CC(c1ccc(N(C)C)cc1)C2 (stereo unspecified)	-0.7% (inactive)
Cn1c(=O)c2c(nc(Br)n2CC(=O)c2cccs2)n(C)c1=O	-2.7% (inactive)
COc1ccc(CC(=O)NCc2nnc(SCC(=O)N3CCN(c4ccccc4)CC3)n2C)cc1	-7% (inactive)
Cn1c(=O)c(=O)n(C)c2cc(S(=O)(=O)N3CCc4ccccc43)ccc21	-4% (inactive)
O=C(OC(C(=O)NC1CCCC1)c1ccccn1)c1cccs1 (stereo unspecified)	-10% (inactive)
CCNC(=O)c1ccccc1-c1nc(-c2ccccc2Cl)no1	-5.2% (inactive)
COc1ccc(-c2nnc3n2N=C(C)CS3)cc1	-10.3% (inactive)
CO/N=C/NC(=O)Cc1cn(-c2ncc(C(F)(F)F)cc2Cl)c2ccccc12	7.8% (inactive)
COc1ccc2nc(NC(=O)CCn3cccc3)sc2c1	2.1% (inactive)
CCOC(=O)c1[nH]c(C)c(C(=O)Nc2cc(OC)ccc2OC)c1C	58% (active)
O=C(Cn1c(CC(=O)N2CCCC2)nc2ccccc21)NCc1ccccc1	3% (inactive)
CCn1c(SCC(=O)Nc2ccc3c(c2)OCO3)nnc1-c1cnccn1	102% (active)
COc1ccccc1N1CCN(c2nc(C)nc3c2oc2ccccc23)CC1	74.7% (active)
Cc1ccc(NS(=O)(=O)c2ccccc2Cl)c2c1CC(C)(C)O2	62.3% (active)
CC(C)CNC(=O)C1CCN(c2ccc(S(=O)(=O)N3CCOCC3)cc2Cl)CC1	-20.4% (inactive)
COc1ccc(-n2c3c(cc(C(=O)Nc4ccc(C)cc4)c2=O)C(=O)CCC3)cc1	14.6% (inactive)
